Reference: PubChem BioAssay AID493168 (National Center for Advancing Translational Sciences (NCATS), 2011)
Inconclusive results are not listed. Where a call stands in place of a potency, no number is given. The source made the active and inactive calls. Calls come from the whole dose curve; as a rule, active = well fitted inhibition curve with a large enough effect; inconclusive = small, poorly fitted or top-dose-only effect, or effect the other way; inactive = flat fitted curve, though single readings scatter.

The compounds below were run against Ubiquitin carboxyl-terminal hydrolase 2 (Homo sapiens) (UniProt O75604) (assay: Confirmation Assay for Inhibitors of Ubiquitin-specific Protease USP2a Using CHOP2 as the Reporter). Details: USP2 core, Ub-CHOP2 coupled reporter fluorescence; series mostly up to 38.3 µM.
Chain of Ubiquitin carboxyl-terminal hydrolase 2 (Homo sapiens) (O75604 whole entry, looked up): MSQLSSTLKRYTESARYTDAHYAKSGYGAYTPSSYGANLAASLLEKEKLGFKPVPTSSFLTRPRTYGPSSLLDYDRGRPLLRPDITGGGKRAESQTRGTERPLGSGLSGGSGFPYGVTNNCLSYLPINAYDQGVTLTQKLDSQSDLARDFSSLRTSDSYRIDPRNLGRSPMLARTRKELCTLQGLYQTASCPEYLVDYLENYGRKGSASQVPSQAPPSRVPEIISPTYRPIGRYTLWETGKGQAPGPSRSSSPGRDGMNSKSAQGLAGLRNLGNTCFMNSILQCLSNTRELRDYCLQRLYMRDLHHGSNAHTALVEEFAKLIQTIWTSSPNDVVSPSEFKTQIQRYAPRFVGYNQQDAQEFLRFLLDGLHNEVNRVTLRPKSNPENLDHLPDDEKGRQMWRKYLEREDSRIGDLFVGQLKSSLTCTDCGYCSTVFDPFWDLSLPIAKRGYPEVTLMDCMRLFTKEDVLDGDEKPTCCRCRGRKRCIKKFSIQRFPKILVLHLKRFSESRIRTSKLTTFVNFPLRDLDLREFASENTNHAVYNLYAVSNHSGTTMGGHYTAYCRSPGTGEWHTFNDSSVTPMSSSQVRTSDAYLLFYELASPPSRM
In short: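 Ub-CHOP2 cleavage coupled to reporter activation was read by fluorescence after 60 min at RT, with 25 nM final Ub-CHOP2 and substrate. Enzyme (10 nM final USP2 core) first sat 30 min with compound; data were normalized to NEM and fitted to concentration-response curves.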
Note: nearly all actives have a fitted effect of over 55% in size.
Potency is the fitted concentration of half-maximal effect.

| Compound | Potency |
| --- | --- |
| CC(C(=O)Nc1ccc(C(=O)O)c(O)c1)N1C(=O)/C(=C\c2ccco2)SC1=S (configuration not stated) | 16.5 µM (active) |
| O=C(CNC(=O)C1CCCCC1)NC1=NCCS1 | inactive |
| CCn1c(=O)c(C(=O)Nc2ccccc2S(N)(=O)=O)c(O)c2ccccc21 | 13.1 µM (active) |
| O=C1c2ccccc2C(=O)N1CCC1=CCCCC1 | inactive |
| C=CC[C@H](CC(=O)OC(C)(C)C)C(=O)OC[C@@H]1CCCN1C(=O)[C@H](CC=C)CC(=O)N[C@H](CO)Cc1ccccc1 | inactive |
| COc1ccc2[nH]c(=O)c(CN(Cc3ccco3)Cc3nnnn3Cc3ccccc3)cc2c1 | inactive |
| COc1cccc(-c2csc3nnc(SCC(=O)NCc4cccs4)n23)c1 | inactive |
| Cn1c2ccccc2c2nnc(SC3CCOC3=O)nc21 (configuration not stated) | inactive |
| C/C(Cn1nnc2ccccc21)=N\OC(=O)c1ccccc1C | inactive |
| CCn1cc(C(=O)N2CCOCC2)c(=O)c2cc(S(=O)(=O)N(C)C)ccc21 | inactive |
| CCCOc1ccc(N2C(=O)CC(NCCc3ccc(S(N)(=O)=O)cc3)C2=O)cc1 (configuration not stated) | inactive |
| CN1CCN(CCC(=O)N/N=C/c2cc([N+](=O)[O-])ccc2O)CC1 | inactive |
| COc1ccccc1C1NC(c2ccccc2OC)C(C)C(=O)C1C (configuration not stated) | inactive |
| O=C(c1cccc(F)c1)N1CCN(S(=O)(=O)c2ccccc2)CC1 | inactive |
| O=C(CCSCc1ccc(Cl)cc1)NCCc1ccccc1 | inactive |
| CCOc1ccccc1N1C(=O)CC(Nc2ccc(N3CCOCC3)cc2)C1=O (configuration not stated) | inactive |
| CN(C)C=Nc1ncc2c3ccccc3n(CCN(C)C)c2c1C#N | inactive |
| C[C@@H]1CN([C@@H](C)CO)C(=O)c2cc(NC(=O)CCC(F)(F)F)ccc2O[C@H]1CN(C)S(=O)(=O)c1ccc(Cl)cc1 | inactive |
| CC(C)(C)C(=O)Nc1c2c(nc3c1CCC3)CCCC2 | inactive |
| CCc1cc2c(=O)c(-c3nc4ccccc4n3C)coc2c(CN2CCCCC2C)c1O (configuration not stated) | inactive |
| O=C(NCC(c1cccnc1)N1CCN(c2ccc(F)cc2)CC1)OCc1ccccc1 (configuration not stated) | inactive |
| COc1ccc(CNS(=O)(=O)c2ccc(S(=O)(=O)N3CCCCC3)cc2)cc1 | inactive |
| Cc1cc(C)n2cc(CSc3nnnn3-c3ccccc3C)nc2n1 | inactive |
| CC1CCN(c2ccc3c(c2)S(=O)(=O)c2cccc(C(=O)NC4CC4)c2C3=O)CC1 | inactive |
| Cc1ccc(S(=O)(=O)N2CCOCC2)cc1NC(=O)CN1C(=O)NC(C)(c2ccc(Cl)cc2Cl)C1=O (configuration not stated) | inactive |
| C=CC[C@H](CC(=O)N(CCO)Cc1ccccc1)C(=O)N[C@H](C)COC(=O)[C@@H](CC=C)CC(=O)OC(C)(C)C | inactive |
| CCn1c(CN2CCOCC2)nnc1SCC(=O)Nc1ccc(C(C)=O)cc1 | inactive |
